Data as given in PubChem BioAssay.
Activity calls are given as the source filed them. Unless noted, no stated cut-off is given here; in the data, active means inhibition above about 42%; inactive means the rest.

Legend:
[1] = molecular target: Nuclear receptor coactivator 3 (Homo sapiens) (UniProt Q9Y6Q9); assay: NCOA3 GAL4-fusion reporter inhibition – cell-based, luminescence, quadruplicate, confirmation (AID 588792;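 active means mean inhibition over 43.08%, the solvent-only control mean plus 3 SD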;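 further: 0% = DMSO treated cells and 100% = gossypol at 36 µM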); conditions: HEK293 GAL4-SRC3 luciferase reporter, at 3.6 µM, active compounds read high
[2] = tested on: transactivating tegument protein VP16 (Human herpesvirus 1), Gal4-VP16 luciferase reporter; assay: repression of VP16-driven luciferase reporter – cell-based, luminescence, high throughput, counter-screen for SRC3 inhibitor project (AID 588794; in the data active means inhibition above about 30%); conditions: mammalian cells, at 3.6 µM, active compounds read high
[3] = molecular target: Nuclear receptor coactivator 1 (Homo sapiens) (UniProt Q15788); assay: NCOA1 GAL4-fusion reporter inhibition – cell-based, luminescence, quadruplicate, confirmation (AID 588820;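 active means mean inhibition above 46.68%, the untreated control wells mean plus 3 SD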;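 further: 0% = DMSO wells and 100% = gossypol 36 µM treated wells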); conditions: HEK293 GAL4-SRC1 luciferase reporter, at 3.6 µM, active compounds read high
[4] = repression of VP16-driven luciferase reporter – cell-based, luminescence, high throughput, counter-screen for SRC1 inhibitor project (AID 588824; in the data active means inhibition above about 25%); conditions: cell-based VP16 transactivation luciferase luminescence; at 3.6 µM; active compounds read high
[5] = StAR promoter reporter inhibitors, counter-screen for LRH-1 inverse agonist project, cell-based, luminescence, high throughput (AID 651611; in the data active means inhibition above about 28%); conditions: StAR promoter luciferase reporter counterscreen, at 3.6 µM, active compounds read high
[6] = molecular target: Nuclear receptor subfamily 5 group A member 2 (Homo sapiens) (UniProt O00482); assay: NR5A2 activity suppression in reporter cells – cell-based, luminescence, confirmation (AID 651613); conditions: cell-based LRH-1 luciferase reporter, inverse agonism; at 3.6 µM; active compounds read high;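 further: HEK293T cells co-transfected with LRH-1 and StAR promoter luciferase reporter; 0% = vehicle wells and 100% = parental cells lacking receptor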
[7] = molecular target: Steroidogenic factor 1 (Homo sapiens) (UniProt Q13285); assay: inverse agonism at SF1 nuclear receptor – cell-based, luminescence, high throughput, counter-screen for LRH-1 inverse agonist project (AID 651614; in the data active means inhibition above about 44%;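 further: cells cotransfected with StAR promoter reporter and SF1 expression vector; 0% = vehicle on cells with receptor and 100% = vehicle on cells lacking receptor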); conditions: cell-based SF1 luciferase reporter, at 3.6 µM, active compounds read high
[8] = compounds suppressing VP16-driven luciferase signal – cell-based, luminescence, high throughput, counter-screen for LRH-1 inverse agonist project (AID 651615; in the data active means inhibition above about 33%); conditions: Gal4-VP16 luciferase reporter cells, at 3.6 µM, active compounds read high

Measured: inhibition

Sequence of Nuclear receptor subfamily 5 group A member 2 (Homo sapiens) (O00482 whole entry, looked up): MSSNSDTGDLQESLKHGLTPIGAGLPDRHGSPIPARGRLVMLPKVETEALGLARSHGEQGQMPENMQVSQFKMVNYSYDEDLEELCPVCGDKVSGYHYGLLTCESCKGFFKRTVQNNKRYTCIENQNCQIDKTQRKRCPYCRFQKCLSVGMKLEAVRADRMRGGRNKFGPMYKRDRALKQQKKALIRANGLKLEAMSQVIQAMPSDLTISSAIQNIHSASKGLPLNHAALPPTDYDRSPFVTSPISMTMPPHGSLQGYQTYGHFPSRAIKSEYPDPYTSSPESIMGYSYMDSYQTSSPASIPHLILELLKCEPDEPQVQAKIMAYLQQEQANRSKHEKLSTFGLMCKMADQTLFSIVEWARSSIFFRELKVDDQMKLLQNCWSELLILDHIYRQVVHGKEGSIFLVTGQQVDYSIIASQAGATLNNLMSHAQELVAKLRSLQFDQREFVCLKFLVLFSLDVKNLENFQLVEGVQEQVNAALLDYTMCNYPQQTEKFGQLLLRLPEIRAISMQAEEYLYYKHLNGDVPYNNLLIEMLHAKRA
Sequence of Nuclear receptor coactivator 1 (Homo sapiens) (Q15788 whole entry, looked up, the tested form may be a part): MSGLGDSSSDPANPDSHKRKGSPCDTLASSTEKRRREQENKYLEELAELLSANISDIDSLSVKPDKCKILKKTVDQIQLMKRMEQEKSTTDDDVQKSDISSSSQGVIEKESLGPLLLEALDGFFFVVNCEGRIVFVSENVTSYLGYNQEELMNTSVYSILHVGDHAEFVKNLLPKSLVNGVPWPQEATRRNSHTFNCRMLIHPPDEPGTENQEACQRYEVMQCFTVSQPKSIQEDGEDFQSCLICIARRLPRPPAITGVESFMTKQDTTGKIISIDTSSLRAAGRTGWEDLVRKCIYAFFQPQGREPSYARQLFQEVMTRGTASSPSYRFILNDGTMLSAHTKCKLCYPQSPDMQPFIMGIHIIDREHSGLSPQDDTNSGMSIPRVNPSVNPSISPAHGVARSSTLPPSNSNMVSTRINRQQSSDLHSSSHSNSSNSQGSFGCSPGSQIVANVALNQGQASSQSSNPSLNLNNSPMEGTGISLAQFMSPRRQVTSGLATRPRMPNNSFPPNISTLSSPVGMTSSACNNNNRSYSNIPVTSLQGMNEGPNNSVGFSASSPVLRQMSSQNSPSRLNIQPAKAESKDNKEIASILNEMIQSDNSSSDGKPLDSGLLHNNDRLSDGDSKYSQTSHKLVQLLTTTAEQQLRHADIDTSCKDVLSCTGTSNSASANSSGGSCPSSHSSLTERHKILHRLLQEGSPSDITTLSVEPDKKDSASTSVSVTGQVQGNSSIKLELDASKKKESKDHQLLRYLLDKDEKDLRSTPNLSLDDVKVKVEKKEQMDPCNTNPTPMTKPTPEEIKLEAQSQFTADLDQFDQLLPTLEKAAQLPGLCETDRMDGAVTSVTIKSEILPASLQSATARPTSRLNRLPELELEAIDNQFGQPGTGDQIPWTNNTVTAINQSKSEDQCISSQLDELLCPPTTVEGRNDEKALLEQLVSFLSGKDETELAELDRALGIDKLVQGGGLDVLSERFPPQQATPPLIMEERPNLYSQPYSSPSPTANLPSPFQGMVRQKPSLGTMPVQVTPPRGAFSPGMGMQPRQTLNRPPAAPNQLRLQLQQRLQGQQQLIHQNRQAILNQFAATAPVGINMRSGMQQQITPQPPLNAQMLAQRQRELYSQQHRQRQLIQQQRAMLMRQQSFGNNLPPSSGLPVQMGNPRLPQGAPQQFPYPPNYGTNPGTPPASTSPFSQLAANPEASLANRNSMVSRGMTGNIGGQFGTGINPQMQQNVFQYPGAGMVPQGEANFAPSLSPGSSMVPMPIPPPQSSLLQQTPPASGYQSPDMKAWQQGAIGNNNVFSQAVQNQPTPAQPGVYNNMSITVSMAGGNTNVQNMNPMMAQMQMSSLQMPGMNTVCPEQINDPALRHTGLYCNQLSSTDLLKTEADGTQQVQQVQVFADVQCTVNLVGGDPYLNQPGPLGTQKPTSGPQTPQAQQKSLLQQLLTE
Sequence of Nuclear receptor coactivator 3 (Homo sapiens) (Q9Y6Q9 whole entry, looked up, the tested form may be a part): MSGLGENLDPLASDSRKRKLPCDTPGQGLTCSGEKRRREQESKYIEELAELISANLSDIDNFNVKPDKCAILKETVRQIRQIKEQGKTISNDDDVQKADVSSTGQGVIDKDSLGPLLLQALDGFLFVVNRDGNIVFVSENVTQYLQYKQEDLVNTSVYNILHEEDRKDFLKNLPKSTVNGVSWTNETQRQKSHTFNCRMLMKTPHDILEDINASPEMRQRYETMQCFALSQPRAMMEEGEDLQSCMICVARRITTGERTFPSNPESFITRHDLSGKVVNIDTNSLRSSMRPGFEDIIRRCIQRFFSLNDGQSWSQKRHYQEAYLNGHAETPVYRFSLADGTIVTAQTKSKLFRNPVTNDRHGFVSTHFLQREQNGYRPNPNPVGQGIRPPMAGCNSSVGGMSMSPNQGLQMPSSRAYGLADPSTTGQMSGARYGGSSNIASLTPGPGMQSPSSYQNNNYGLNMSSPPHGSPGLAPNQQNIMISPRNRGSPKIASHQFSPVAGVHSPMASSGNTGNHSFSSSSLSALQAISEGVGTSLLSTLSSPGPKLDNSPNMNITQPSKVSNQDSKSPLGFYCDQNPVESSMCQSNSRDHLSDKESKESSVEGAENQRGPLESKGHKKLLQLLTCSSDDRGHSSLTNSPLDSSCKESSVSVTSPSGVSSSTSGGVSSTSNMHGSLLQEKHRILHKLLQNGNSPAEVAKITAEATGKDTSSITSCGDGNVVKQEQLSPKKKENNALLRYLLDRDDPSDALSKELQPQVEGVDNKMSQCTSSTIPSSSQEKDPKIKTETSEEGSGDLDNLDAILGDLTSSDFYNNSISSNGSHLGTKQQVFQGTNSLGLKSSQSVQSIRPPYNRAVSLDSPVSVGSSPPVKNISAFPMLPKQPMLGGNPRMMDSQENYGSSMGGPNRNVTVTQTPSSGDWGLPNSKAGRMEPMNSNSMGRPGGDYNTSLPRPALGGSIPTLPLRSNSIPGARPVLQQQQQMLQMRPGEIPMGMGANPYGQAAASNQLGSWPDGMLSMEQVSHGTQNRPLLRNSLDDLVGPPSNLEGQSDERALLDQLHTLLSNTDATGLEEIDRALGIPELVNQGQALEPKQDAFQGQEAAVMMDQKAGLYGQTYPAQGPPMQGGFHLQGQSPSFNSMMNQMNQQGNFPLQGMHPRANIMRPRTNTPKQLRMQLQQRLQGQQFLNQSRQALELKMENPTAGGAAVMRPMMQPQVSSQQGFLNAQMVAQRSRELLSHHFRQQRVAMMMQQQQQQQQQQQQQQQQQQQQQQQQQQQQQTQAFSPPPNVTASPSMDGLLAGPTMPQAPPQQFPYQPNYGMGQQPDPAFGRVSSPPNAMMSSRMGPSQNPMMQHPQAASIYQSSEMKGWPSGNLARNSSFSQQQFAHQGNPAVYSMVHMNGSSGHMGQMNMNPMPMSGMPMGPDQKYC
Sequence of Steroidogenic factor 1 (Homo sapiens) (Q13285 whole entry, looked up, the tested form may be a part): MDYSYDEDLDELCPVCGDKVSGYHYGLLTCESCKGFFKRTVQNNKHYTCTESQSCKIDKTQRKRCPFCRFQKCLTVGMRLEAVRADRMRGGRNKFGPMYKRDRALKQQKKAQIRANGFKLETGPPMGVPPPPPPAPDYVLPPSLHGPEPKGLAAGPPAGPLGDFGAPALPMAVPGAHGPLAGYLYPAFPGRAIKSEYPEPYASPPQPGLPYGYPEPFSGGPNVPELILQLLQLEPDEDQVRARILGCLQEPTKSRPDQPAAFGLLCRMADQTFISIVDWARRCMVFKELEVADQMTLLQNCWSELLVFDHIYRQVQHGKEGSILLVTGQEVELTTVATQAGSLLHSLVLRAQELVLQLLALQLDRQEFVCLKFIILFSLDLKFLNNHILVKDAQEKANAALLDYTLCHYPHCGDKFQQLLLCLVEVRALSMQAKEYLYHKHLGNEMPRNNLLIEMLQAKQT

CC(C)(C)c1ccc(-c2cn(-c3ccc(Br)cc3)c3[n+]2CCCS3)cc1
active: [1] 51.1% | [2] 59.4% | [3] 52.1% | [4] 61% | [5] 47.8% | [6] 107% | [7] 80.7% | [8] 89.2%

COc1ccccc1C(=O)Nc1nc(-c2ccc(S(=O)(=O)N3CCOCC3)cc2)cs1
active: [1] 68% | [2] 82.1% | [4] 74.5% | [5] 78.5% | [6] 98.4% | [7] 83.7% | [8] 92.2%
inactive: [3] 41.6%

CN(Cc1cnc2nc(N)nc(N)c2n1)c1ccc(C(=O)N[C@@H](CCC(=O)O)C(=O)O)cc1
inactive: [2] 12.6% | [3] 35% | [4] 8.93% | [8] 22.7%
active: [1] 66.7% | [5] 76.9% | [6] 54.9% | [7] 55.4%

CC(C)CCCCCCCCCCCCC(=O)NCC(=O)NC1C(O)C(O)C(Nc2ncnc3nc[nH]c23)OC1C(O)CO (stereo not drawn)
active: [1] 96.9% | [2] 95.9% | [3] 94.2% | [4] 95.4% | [5] 96.7% | [6] 110% | [7] 98.1% | [8] 98.2%

CCCCCC[n+]1ccccc1/C=C/c1ccc(N(C)C)cc1
active: [1] 89.5% | [2] 88.2% | [3] 64% | [4] 86.2% | [5] 81.5% | [6] 110% | [7] 94.8% | [8] 94.7%

CC(C)CC(=NNC(=O)c1ccncc1)c1cc(Cl)ccc1O
active: [1] 80.1% | [2] 72.5% | [3] 65.2% | [4] 78.7% | [5] 88.6% | [6] 101% | [7] 92.5% | [8] 85.7%
